Columns and labels:
[1] = target: T1, Aspartate--tRNA(Asp/Asn) ligase (Mycobacterium tuberculosis (strain ATCC 25618 / H37Rv)) (UniProt P9WFW3); assay: Assay for Asp RNA synthetase-1 from Mycobacterium tuberculosis; type: functional; design: scale not given: direction of the effect not stated beside the values; conditions: 30 µM; further: in the data most compounds retested in dose-response had high values
T1 sequence (whole entry): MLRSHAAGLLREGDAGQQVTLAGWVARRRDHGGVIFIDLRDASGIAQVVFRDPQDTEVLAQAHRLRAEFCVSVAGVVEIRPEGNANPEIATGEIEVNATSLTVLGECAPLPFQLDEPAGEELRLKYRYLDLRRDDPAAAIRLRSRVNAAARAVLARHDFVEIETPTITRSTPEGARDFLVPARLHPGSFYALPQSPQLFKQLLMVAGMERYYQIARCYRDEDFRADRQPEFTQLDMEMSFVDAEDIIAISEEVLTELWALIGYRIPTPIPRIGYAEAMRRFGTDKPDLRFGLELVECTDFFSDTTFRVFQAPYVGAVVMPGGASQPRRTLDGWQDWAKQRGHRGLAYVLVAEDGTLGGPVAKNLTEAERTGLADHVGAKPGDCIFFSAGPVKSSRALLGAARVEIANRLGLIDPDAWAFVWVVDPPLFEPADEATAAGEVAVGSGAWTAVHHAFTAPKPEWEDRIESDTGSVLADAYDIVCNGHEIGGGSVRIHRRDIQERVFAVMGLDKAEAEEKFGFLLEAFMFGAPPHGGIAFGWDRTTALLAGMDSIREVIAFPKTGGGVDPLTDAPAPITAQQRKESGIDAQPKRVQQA

[2] = target: Shiga toxin 2 (Escherichia coli O157:H7) (UniProt P09385+P09386); assay: E. coli 0.157:H7 Shiga Toxin SOP - stx2 screening assay; type: functional; design: scale not given: direction of the effect not stated beside the values; conditions: 30 µM

Structure (SMILES) | Percent Effect [1] [%] | Percent Effect [2] [%]
C[C@H]1C[C@@H]2CCN(C(=O)c3ccncn3)C[C@H]2O1 | 4.15 | -27.6
CC[C@@]1(O)CCN(C(=O)c2ccc(-c3cccc(F)c3)cc2)C[C@H]1O | 3.54 | 5.77
O=C(c1cccnc1)N1CCCC2(CCN(c3ccsc3)C2=O)C1 (configuration not stated) | 7.21 | -14.1
O=C(NC1CCS(=O)(=O)C1)c1sccc1-c1ccc(F)cc1 (configuration not stated) | -5.43 | 3.12
CN(C)[C@@H]1CCN(c2ncccn2)[C@H]1Cc1ccncc1 | 0.268 | -22.4
CCNC(=O)N1CCCCC1CCNS(C)(=O)=O (configuration not stated) | -3.62 | 4.69
O=C1CCC(C(=O)NCc2nn(-c3ccccc3)c3c2CCC3)CN1 (configuration not stated) | -2.23 | -54.3
CN(C)C(=O)CN1C[C@@H]2CC[C@H](C1)N(C(=O)CCn1cncn1)C2 | 1.04 | -6.26
Cc1cc(C)n(CC2CCCN2C(=O)c2ccc3c(c2)OCO3)n1 (configuration not stated) | -1.99 | -23.4
COc1ccc(OCC(=O)NC(C)c2ccccc2)c(C(=O)O)c1 (configuration not stated) | -1.11 | -9.07
CN1CC(=O)N(c2ccccc2)CC12CCN(Cc1cccnc1)C2 (configuration not stated) | -5.22 | -7.54
O=C(NCCN1CCCCC1)c1nc(-c2ccc3cc[nH]c3c2)no1 | 6.42 | -77.4
O=C(c1cnc(C2CC2)s1)N1CCCCC1Cn1cccn1 (configuration not stated) | -8.43 | -18.5
CCc1nc2n(n1)CC(NCc1noc(-c3ccccc3)n1)CC2 (configuration not stated) | -2.95 | -17.9
CNS(=O)(=O)c1ccc(C(=O)NC2CCc3nc(C)cn3C2)o1 (configuration not stated) | -6.5 | 17.4
COc1cccc(-n2nnc(C(=O)N3CCCC3)c2C)c1 | -2.63 | 5.03
COc1ccc(-n2ccc(C(=O)NCCN3CCCCC3C)n2)cc1 (configuration not stated) | 4.6 | -18.1
Cc1ccc(-c2csc(N)c2C#N)cc1 | -4.7 | -3.71
COc1c(C2CCCN2C(=O)c2cc(Cl)c[nH]2)c(C)nn1C (configuration not stated) | 0.802 | -13
COc1cccc(OCc2cc(C(=O)NC[C@H]3CCCN3)n[nH]2)c1 | 1 | -1.49
Cc1c(Br)cccc1C(=O)NC(C)CN1CCCC1=O (configuration not stated) | -1.01 | 1.67
CCc1nc(C2CCCN2CC(=O)Nc2sc(C)c(C)c2C)no1 (configuration not stated) | 0.212 | 8.78
O=C(NCC1(CO)CC1)c1cccc2ccccc12 | -3.45 | -0.178

Structure (SMILES) | Percent Effect [1] [%] | Percent Effect [2] [%]
COCc1noc(C2(c3ccc(F)cc3)CCOCC2)n1 | -2.06 | -10.8
O=C(NCCc1ccsc1)Nc1cccnc1N1CCCC1 | 1.77 | -4.75
COCC1CN(Cc2ccc(OC)cc2)Cc2nn(C)cc21 (configuration not stated) | 14.5 | -22.6
Cc1n[nH]cc1CNc1ccc2c(c1)CN(C(=O)OC(C)(C)C)CC2 | 2.29 | -13.2
Cc1oncc1C(=O)N1CCC2(CC1)CC(c1ccccc1)C(=O)N2C (configuration not stated) | -1.78 | -15.3
CCOc1ccc(S(=O)(=O)NC(=O)CCC2CCCO2)cc1 (configuration not stated) | 2.17 | 23.1
COc1ccc(-n2ccc(C(=O)N3CCN(C)CC3C)n2)cc1 (configuration not stated) | -10.9 | -0.158
CCc1nc(C2CCCN2CC(=O)Nc2c(C)nn(C)c2C)no1 (configuration not stated) | 3.31 | -7.62
CCNC(c1cccnc1)c1ccc(F)c(F)c1 (configuration not stated) | -4.58 | 10.8
c1coc(CN2C[C@H](OCC3CCOCC3)[C@H]3COC[C@H]32)c1 | 1.73 | 12.6
C[C@H]1CN(Cc2cnn(C)c2)C[C@@]12CCN(Cc1cccnc1)C2=O | -2.89 | -10.2
CN1CC(c2ccccc2)CC12CCN(C(=O)c1c(Cl)cnn1C)CC2 (configuration not stated) | -1.22 | 17
COc1ccccc1N1CCC(CNCc2cccc(OC)c2OC)C1 (configuration not stated) | 10.8 | -7.96
CCc1[nH]ncc1C(=O)N1CCCC(n2nc(C)nc2C)C1 (configuration not stated) | -1.03 | 12.8
CC1(C(=O)N2CCOCC2)CN(Cc2ccccc2F)CCO1 (configuration not stated) | -0.309 | 1.31
COCCNC(=O)NCc1ccc(OC(C)C)c(F)c1 | -1.07 | 29.6
Cc1cccc(-c2ccc(C(=O)NCC(C)(C)C(N)=O)c(=O)[nH]2)c1 | 7.72 | -21.6
O=C(Nc1cccc(CNCc2csc(Br)c2)c1)C1CC1 | -0.759 | -73.7
Cc1noc2nc(C3CCN(CC4=CCCOC4)CC3)cc(C(F)F)c12 | 12.2 | -23.1
CC(C)(C)c1cnc(CN2CCCC2Cn2cccn2)o1 (configuration not stated) | -3.34 | 0.322
CCc1nc(CN(C)C2CCN(CCn3cc(C#N)cn3)C2)no1 (configuration not stated) | 9.06 | 9.46
CSCC(=O)N1C[C@H]2CC[C@@H]1CN(Cc1ccccc1)C2 | 4.28 | -4.7
Cc1ccc(NC2CCN(C(=O)c3cc(C(N)=O)cs3)CC2)nn1 | 4.69 | 3.48

— ChEMBL document CHEMBL3988442, “University of Dundee, Small-Polar-MMV Screening Library” (2021)
